ssDAF12 agonist: S. stercoralis DAF-12 nuclear receptor activators, primary screen, cell-based, luminescence, HEK293, GRIP1 co-expression, lit1-tk-luc. activation, % at 6.8 µM. HEK293 ssDAF-12/GRIP1 lit1-tk-luc reporter; % of 3 µM dafachronic acid response. Nuclear hormone receptor DAF-12 (Strongyloides stercoralis). actives 1% (n = 370,000);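 active = activation above the mean over all tested compounds plus 3 SD, cut at about 0.9% in these data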;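 note: 0% = DMSO-only wells and 100% = 3 µM delta7-dafachronic acid wells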
SMARCA2 act: SMARCA2 (BRM) function activators, primary screen, cell-based, luminescence, high throughput; MG213 cells, MMTV-luciferase reporter, dexamethasone, overnight; activation, % at 9.1 µM; actives 1% (n = 370,000); in the data active = activation above about 7.8%;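 note: 0% = vehicle wells and 100% = reference activator wells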
hcDAF12 agonist: H. contortus DAF-12 nuclear receptor activators, primary screen, cell-based, luminescence, HEK293, lit1-tk-luc reporter | HEK293 hcDAF-12 lit1-tk-luc reporter; 0% DMSO, 100% Δ7-dafachronic acid | activation, % at 6.8 µM | actives 1.4% (n = 370,000);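 active = activation above the mean of all tested compounds plus 3 SD, cut at about 5.5% in these data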;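 note: 100% = response to 3 µM Δ7-dafachronic acid high control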
DAX1 inh-1: DAX1 (NR0B1) inhibitors, primary screen, cell-based, HEK293, Gal4-DAX1, luciferase luminescence | AID 504766, 2011 | HEK293 Gal4-DAX1 luciferase reporter | Nuclear receptor subfamily 0 group B member 1 (Homo sapiens), P51843 | actives 0.99% (n = 340,000) | inhibition, % at 6.75 µM;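 active = inhibition above the mean over all tested compounds plus 3 SD, cut at about 4.2% in these data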;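 note: 0% = DAX1-transfected cells with DMSO and 100% = empty-vector control cells with DMSO; inhibition shows as a rise in luminescence from relieved DAX1 repression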
Target sequence (P51843 207-470 limits assumed): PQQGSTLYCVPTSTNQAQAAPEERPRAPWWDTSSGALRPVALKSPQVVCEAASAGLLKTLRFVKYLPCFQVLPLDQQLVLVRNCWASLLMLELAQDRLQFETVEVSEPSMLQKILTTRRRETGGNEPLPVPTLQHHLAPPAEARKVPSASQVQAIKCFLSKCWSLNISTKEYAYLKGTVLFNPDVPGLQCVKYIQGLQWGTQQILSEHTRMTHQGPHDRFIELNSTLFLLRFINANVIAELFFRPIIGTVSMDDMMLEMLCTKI
DAX1 inh-2: DAX1 (NR0B1) inhibitors on StAR promoter, primary screen, cell-based, luminescence, SF-1 (NR5A1), full-length DAX-1. inhibition, % at 6.8 µM. HEK293T StAR-luciferase reporter, SF-1/DAX-1 repression relief. actives 1.1% (n = 370,000);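 active = inhibition above the mean over all tested compounds plus 3 SD, cut at about 3.6% in these data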;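 note: 0% = DAX-1 cells with DMSO and 100% = cells lacking DAX-1 with DMSO; higher inhibition means more luminescence from relief of DAX-1 repression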
hgDAF-12 ag: H. glycines DAF-12 receptor agonists, primary screen, cell-based, luminescence, HEK293, GAL4 fusion, UAS-luciferase; actives 1.8% (n = 370,000); HEK293 GAL4-hgDAF12 UAS-luciferase reporter, agonist luminescence; normalized to butyrate control; activation, % at 6.8 µM;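 active = activation above a cutoff set at the mean of all screened compounds plus 3 SD, cut at about 10% in these data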;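 note: 0% = DMSO wells and 100% = sodium butyrate wells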
LXR ag: LXR agonists, Gal4 luciferase reporter, confirmation, counter-screen for hcDAF-12 agonist project, cell-based, luminescence, HEK293, H. contortus campaign; 3,400 tested, under 10 active; HEK293 Gal4-LXR tk-luc reporter, 24 h; normalized: DMSO 0%, positive control 100%; activation, % at 6.8 µM; shares compounds with hcDAF12 agonist; AID 743027, 2013;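 active = mean percent activation of the reporter above a cutoff set as the average over tested compounds plus their standard deviation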
hcDAF12 conf: H. contortus DAF-12 receptor agonists, confirmation, cell-based, luminescence, HEK293, lit1-tk-luc, triplicate. HEK293 hcDAF-12 lit1-tk-luc reporter; % of Δ7-dafachronic acid response. actives 61% (n = 3,400). activation, % at 6.8 µM. shares compounds with hcDAF12 agonist. AID 743032, 2013;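 active = mean activation across triplicate tests above the threshold derived from the earlier primary screen, cut at about 5.5% in these data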;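 note: 0% = DMSO only wells and 100% = 3 µM Δ7-dafachronic acid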
Numbers without * were called inactive; x = not tested or not shown. An excerpt weighted towards active compounds, which were near 4.8% of everything screened.

SMILES	ssDAF12 agonist	SMARCA2 act	hcDAF12 agonist	DAX1 inh-1	DAX1 inh-2	hgDAF-12 ag	LXR ag	hcDAF12 conf
Nc1ccccc1Sc1c[nH]c2ccccc12	0	-1	6.8*	1	0	5	0	4
CN(C(=O)c1ccc2c(c1)S(=O)(=O)N=C1CCCCCN12)c1ccccc1	-1	2	0	-1	1	2	x	x
O=C(Cn1cc([N+](=O)[O-])cn1)NCc1cc2ccccc2[nH]1	0	0	8.0*	0	0	2	0	4
Cc1ccc(CNc2nc3ccccc3s2)s1	1.0*	5	10*	-2	4.0*	6	1	12*
C/C(=N\O)c1sc(-c2ccccc2)nc1C	1.1*	7.9*	12*	2	3.8*	12*	1	7.2*
CCN(CC)CCOc1c(Br)ccc2c1sc1nc3n(c(=O)c12)CCC3	0	5	1	3	0	6	x	x
Cc1ccc(C2Nc3ccccc3-c3nc4ccccc4n32)o1 (stereo unspecified)	0	1	6.7*	-1	0	12*	1	2
CCOC(=O)C1=CCN(S(=O)(=O)c2ccccc2Br)C1c1ccc(Cl)cc1 (stereo unspecified)	-2	4	-2	x	-1	-2	x	x
CC(=O)c1ccc(NC(=O)c2sc3nc(C)c(C)c(C)c3c2N)cc1	1.2*	2	8.2*	6.7*	2	10	1	5.8*
CC(CCN1CCC(C(O)(c2ccccc2)c2ccccc2)CC1)Oc1cc(F)cc(F)c1 (stereo unspecified)	0	-6	1	x	-2	1	x	x
O=C(O)c1ccc(-c2noc(-c3ccccc3F)n2)cc1	0	6	6.8*	-3	2	8	2	7.0*
CCOC(=O)C1CCN(c2ncnc3c2cnn3-c2ccccc2)CC1	-1	-5	-3	0	0	-4	x	x
COc1ccc(-c2nc3ccccc3s2)cc1O	0	-4	12*	-5	2	4	1	13*
CNC(=S)Nc1ccc2[nH]c(=O)[nH]c2c1	-1	0	-1	0	0	-1	x	x
O=C(c1cc(-c2ccc(O)cc2)on1)N1CCN(c2ccc(F)cc2)CC1	-1	-1	-1	-1	-1	2	x	x
CC(=O)c1cccc2c(O)c(C3=Nc4ccccc4C3=O)[nH]c12	1.2*	2	6.6*	0	1	5	1	7.1*
COc1ccc(NC(=O)CSc2ccc(C)cc2)cc1	0	1	1	1	0	6	x	x
Cc1ccc(Nc2nnc(SCC(=O)NCCN3C(=O)CSC3=O)s2)cc1C	-1	4	12*	0	2	11*	0	3
COCCN(C(=O)COC(=O)CCc1nc2ccccc2s1)c1c(N)n(Cc2ccccc2)c(=O)[nH]c1=O	-1	-1	1	0	0	1	x	x
COc1ccccc1C(=O)NNC(=O)c1ccc(NS(=O)(=O)c2cccs2)cc1	1	-2	10*	1	2	-1	0	6.4*
Cc1ccc(NC(=O)c2sc(N)nc2C)cc1	0	4	6.9*	1	1	11*	1	5
O=C1CC(c2ccccc2)=NO1	-1	-1	1	1	0	-1	x	x
CCN(CC)C(=O)CC[C@H]1CC[C@]2(CCCN(C(=O)c3ccccc3)C2)O1	-2	-2	-1	x	-1	0	x	x
CC(=O)n1cc(CO)c2ccccc21	-1	1	7.2*	0	1	0	0	3
O=C(CNc1cccc2ccccc12)c1ccc([N+](=O)[O-])cc1	0	-4	6.8*	0	0	-2	0	2
SMILES	ssDAF12 agonist	SMARCA2 act	hcDAF12 agonist	DAX1 inh-1	DAX1 inh-2	hgDAF-12 ag	LXR ag	hcDAF12 conf
CCOC(=O)[C@@]12CCC3=C1N(CCC3)C(=O)[C@H](CC(=O)NCc1cccc3ccccc13)C2	-1	-1	-2	x	0	1	x	x
Nc1ncnc(N)c1NC(=O)c1ccccc1	-1	-6	3	x	1	0	x	x
COC(=O)[C@]12C[C@H](CC(=O)NCc3ccc(OC)c(OC)c3)C(=O)N(Cc3ccc(Cl)cc3Cl)C1=C[C@H](COCc1ccccc1)O[C@@H]2C	-1	-2	0	x	-1	1	x	x
OC(c1ccccc1)(c1ccccc1)C1CCN(CCCOc2ccccn2)CC1	-1	-4	-1	x	0	4	x	x
O=C(CSc1nc2c(c(=O)[nH]1)CCCC2)N1CCOCC1	-1	-6	0	x	0	4	x	x
Cc1cc2nc(C(C)(C)C)c(Cc3cccc(Cl)c3)n2c(C)c1Br	-1	-1	3	x	0	2	x	x
Cc1cc(-c2ccc(Cl)cc2)c(C#N)c(N)n1	0	2	6.7*	0	0	-1	0	4
Cc1c(C(=O)NC2CCCCC2)oc2ccc(F)cc12	1	4	18*	4	1	10*	1	8.3*
CNC(=O)N/N=C(\N)c1ccccn1	-1	-3	-2	-1	0	0	x	x
CC(=O)c1ccc(NS(=O)(=O)c2ccc(N/C=C/C(=O)c3ccc(F)cc3)cc2)cc1	0	8	2	-1	1	5	x	x
COc1ccccc1/C=N\Nc1ccccc1[N+](=O)[O-]	-1	3	7.0*	7.9*	1	6	2	6.4*
